The subject of this experiment is RIVA. The experiment is described as follows: growth inhibition by drug plus 177Lu-lilotomab satetraxetan (1 - RLU/untreated control) (fraction); higher = stronger inhibition. The following applies: 100 nM; time (day): 4; 177Lu-lilotomab satetraxetan 0.5 ug/ml. In short, it runs like this:
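With or without 18 h pretreatment by a radiolabelled anti-CD37 antibody conjugate (~600 MBq/mg; 0.5 µg/ml RIVA, 1 µg/ml U-2932), RIVA and U-2932 cells were washed and plated at 3,000 cells/well. Pre-printed compound doses were 10/100 nM for RIVA and 10/1,000 nM for U-2932. Growth inhibition uses RealTime-Glo RLU relative to the untreated no-drug wells. The calculation is 1 − RLU/mean of 48 such wells per plate, with reads daily from day 3 after 1 h at 37°C.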
Take `COc1ccc(S(=O)(=O)Nc2cccnc2Nc2ccc(O)cc2)cc1`: the “growth inhibition by drug plus 177Lu-lilotomab satetraxetan” value (from here on “growth inhibition”) is 0.502.

Consider `C[C@]12CCC(=O)C=C1CC[C@@H]1[C@@H]2[C@@H](O)C[C@@]2(C)[C@H]1CC[C@]2(O)C(=O)CO` [Hydrocortisone (Cortisol)], for which the “growth inhibition” value came to 0.303. Next, `COc1cc(OC2CCN(C)CC2)ccc1Nc1ncc2c(n1)n(C1CCCC1)c(=O)n2C`: 0.432; `Nc1nc(F)nc2c1ncn2[C@@H]1O[C@H](CO)[C@@H](O)[C@@H]1O` [Fludarabine (Fludara)]: 0.553. Then `Nc1nc(Nc2ccc(S(N)(=O)=O)cc2)nn1C(=O)c1c(F)cccc1F`, with 0.6. `Nc1ncn([C@@H]2O[C@H](CO)[C@@H](O)[C@H]2O)c(=O)n1` [Azacitidine (Vidaza)]: the “growth inhibition” value was determined as 0.37.

`COc1cc2nccc(Oc3ccc(NC(=O)NC4CC4)c(Cl)c3)c2cc1C(N)=O` [E7080 (Lenvatinib)]: the “growth inhibition” value amounted to 0.44. Next, `Nc1ccn([C@@H]2O[C@H](CO)[C@@H](O)[C@@H]2O)c(=O)n1` [Cytarabine]: 0.771. Next, `Nc1cccc2c1C(=O)N(C1CCC(=O)NC1=O)C2=O` (configuration not stated) [Pomalidomide]: 0.414; `CN(C)c1nc(N(C)C)nc(N(C)C)n1` [Altretamine (Hexalen)]: 0.318; `Cc1[nH]c(/C=C2\C(=O)Nc3ccc(S(=O)(=O)N(C)c4cccc(Cl)c4)cc32)c(C)c1C(=O)N1CCN(C)CC1`: 0.518. Then `O=C(O[C@@H]1Cc2c(O)cc(O)cc2O[C@@H]1c1cc(O)c(O)c(O)c1)c1cc(O)c(O)c(O)c1` [(-)-Epigallocatechin gallate], with 0.454.

For the origin of these results see the supplement of paper PMC6897291.
